# Data: PubChem BioAssay AID929 (National Center for Advancing Translational Sciences (NCATS), 2007)
# This is one part of the list. Records with an inconclusive call do not appear. Calls of active or inactive are those of the source. Calls follow the shape of the dose curve; as a rule, active = well fitted inhibition curve with a large enough effect in the main read-out, with a control signal flat; inconclusive = small, poorly fitted or top-dose-only effect, or a change in a side signal; inactive = no such curve, though single readings can be large or run the other way.
# Target: Caspase-1 (Homo sapiens) (UniProt P29466)
# Sequence (P29466 120-297 limits assumed): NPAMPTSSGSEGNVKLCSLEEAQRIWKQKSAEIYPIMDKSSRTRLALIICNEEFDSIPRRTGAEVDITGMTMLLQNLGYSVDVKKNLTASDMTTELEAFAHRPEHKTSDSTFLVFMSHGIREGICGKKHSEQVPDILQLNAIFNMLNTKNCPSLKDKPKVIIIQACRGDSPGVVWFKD
# Sequence (P29466 317-404 limits assumed): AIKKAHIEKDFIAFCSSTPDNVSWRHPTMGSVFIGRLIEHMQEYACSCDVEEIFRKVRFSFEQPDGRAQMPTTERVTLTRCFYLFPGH
# Test: Concentration-Response Counterscreen for Redox Active Inhibitors of Caspase-1: Cysteine
# Settings: recombinant caspase-1, fluorogenic substrate, cysteine buffer; series mostly up to 57.5 µM
# Text: NIH Molecular Libraries Screening Centers Network [MLSCN]
# NIH Chemical Genomics Center [NCGC]
# PI Name: Dr. James Wells,
# Dr. Enrique Perez-Paya, Dr.Janice Williams, Dr. Dennis Wolan, a person
# The caspases (Cysteine Aspartyl Protease) comprise a related family of 14 dimeric proteases that are critical mediators of apoptosis (programmed cell death) and inflammation. The caspases represent an important class of drug targets for stroke, ischemia, cancer and inflammatory diseases. […] One goal of this project was to identify compounds that act as allosteric inhibitors via stabilizing the procaspase form of the enzyme. […]
# The biochemical assay was configured using purified caspase 1 at a high enzyme concentration to promote formation of the homodimers and thus facilitate the identification of allosteric inhibitors. […] After initiation of the assay with substrate the plates were rapidly read using an automated robotic system (Kalypsys, Inc.) to maintain consistent timing. […] Product formation was also measured after 1 hour. […]
# Caspase 1 was prepared in buffer (50 mM HEPES pH 7.5, 50 mM KCl, 200 mM NaCl, 10 mM Cys (Aldrich cat# 861677), 0.1% CHAPS) at a concentration of 66.6 nM and 3 uL was dispensed to all wells using black solid Kalypsys 1536-well plates. […] The plates were then exposed using 405 nm excitation/520 nm emission filters for 4 sec and read at 20 sec intervals for 3 min. […]
row,Compound,outcome
1,Cc1nc2c(C(=O)NCc3ccc4c(c3)OCO4)c[nH]n2c(=O)c1Cc1ccccc1F,inactive
